# PubChem BioAssay (NCI)
# This is part of a sample that, as a whole, favours compounds with a hit. Of some 79,000 tested, about 15% had one in any assay. Values without a mark were called inactive. Active and inactive are the calls of the source. No stated cut-off is given here; in the data, active means growth inhibition above about 70%; inactive means the rest.
# Experiment: NCI Yeast Anticancer Drug Screen. Data for the mlh1 strain (AID 171);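 further: 0% = growth of vehicle-treated control cultures of the same strain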
# Settings: S. cerevisiae mlh1 strain growth inhibition, active compounds read high
# Procedure: Growth inhibition of yeast strains with defined genetic alterations is measured as a screen for potential anti-cancer activity. Selected strains with alterations in DNA damage repair or cell cycle control were exposed to compounds and growth inhibition was measured relative to vehicle treated controls. The strain used in this assay is mlh1
Compound,growth inhibition (at 1.2 µM),growth inhibition (at 3.7 µM),growth inhibition (at 11.0 µM),growth inhibition (at 33.0 µM),growth inhibition (at 100.0 µM)
CC(=O)Oc1ccc2c(c1)Cc1cc(N3C(=O)C=CC3=O)ccc1-2,13%,24%,74% (active),98% (active),97% (active)
COC(=O)/C(C#N)=C\NC(=S)C(N)=S,17%,32%,98% (active),99% (active),98% (active)
COc1cc(OC)c(CSCC(NC(=O)OCC2c3ccccc3-c3ccccc32)C(=O)O)c(OC)c1 (stereo not given),3%,9%,62%,97% (active),98% (active)
Cn1c(-c2ccc(/C=N\N3CCN(/N=C/c4ccc(-c5c[n+]6ccsc6n5C)cc4)CC3)cc2)c[n+]2ccsc12,33%,32%,19%,47%,74% (active)
CC1=CC(C)(C)SC(SSSC2=NC(C)=CC(C)(C)S2)=N1,-5%,-4%,0%,11%,88% (active)
C=CC(C)(C)N1C(=O)C(C(C)=O)=C(O)C1Cc1c[nH]c2ccccc12 (stereo not given),-6%,0%,0%,14%,66%
C=CCNC1=C2C[C@@H](C)C[C@H](OC)[C@H](O)[C@@H](C)/C=C(\C)[C@H](OC(N)=O)[C@@H](OC)/C=C\C=C(/C)C(=O)NC(=CC1=O)C2=O,-36%,-56%,50%,94% (active),95% (active)
CCN(CC)C(=S)SC(=S)N(CC)CC,-38%,-48%,-6%,88% (active),98% (active)
